According to the supplement of paper PMC8866396:
± gives the standard deviation of the averaged measurements.

What was measured:
IL-6-GFP PC-9GR = experiment: cell viability (CCK-8 OD) relative to DMSO control (fraction of control); higher = more viable cells; conditions: compound concentration: 10 uM; treatment time: 48 h
Summary of the method: (§1)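 In 96-well plates, 3000 cells/well of PC-9 or PC-9GR lung cancer cells with lentiviral IL-6-GFP overexpression received each compound of a purchased 510-compound library at a final 10 μM for 48 h. Viability, measured by CCK-8 absorbance, is each well's optical density relative to the vehicle control well. Data come from two independent replicates.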

IL-6-GFP PC-9 = experiment: as above; conditions: compound concentration: 10 uM; treatment time: 48 h
Summary of the method: as §1

Structure (SMILES)	cell viability (IL-6-GFP PC-9GR)	cell viability (IL-6-GFP PC-9)
COC(=O)C(Cc1ccccc1)NC(=O)C(N)CC(=O)O (stereo not given) [Aspartame]	1.08 ± 0.091	0.819 ± 0.06
CCS(=O)(=O)O.COC(=O)c1ccc2c(c1)NC(=O)/C2=C(\Nc1ccc(N(C)C(=O)CN2CCN(C)CC2)cc1)c1ccccc1 [Nintedanib Ethanesulfonate Salt]	0.8 ± 0.075	0.782 ± 0.023
O.O.O=C([O-])CCNC(=O)c1ccc(N=Nc2ccc(O)c(C(=O)[O-])c2)cc1.[Na+].[Na+] [Balsalazide disodium]	1.24 ± 0.25	1.34 ± 0.11
Nc1nc(F)nc2c1ncn2C1OC(COP(=O)(O)O)C(O)C1O (stereo not given) [Fludarabine Phosphate]	0.174 ± 0.083	0.206 ± 0.052
COc1cc2c3cc1Oc1c(OC)c(OC)cc4c1C(Cc1ccc(O)c(c1)Oc1ccc(cc1)CC3N(C)CC2)N(C)CC4.Cl.Cl (stereo not given) [Berbamine (dihydrochloride)]	1.14 ± 0.35	1.04 ± 0.053
CCC(=O)OC1(C(=O)CCl)C(C)CC2C3CC(F)C4=CC(=O)C=CC4(C)C3(F)C(O)CC21C (stereo not given) [Halobetasol Propionate]	0.859 ± 0.011	1.05 ± 0.29
O=C(/C=C/c1cccc(S(=O)(=O)Nc2ccccc2)c1)NO [Belinostat (PXD101)]	0.374 ± 0.026	0.262 ± 0.075
Nc1nc(Cl)nc2c1ncn2C1OC(CO)C(O)C1F (stereo not given) [Clofarabine]	0.5 ± 0.013	0.337 ± 0.13
O=C(O)Cc1ccccc1Nc1c(Cl)cccc1Cl [Diclofenac acid]	1.07 ± 0.24	1.12 ± 0.17
Nc1ccn(C2OC(CO)C(O)C2O)c(=O)n1 (stereo not given) [Cytarabine]	0.816 ± 0.077	0.7893 ± 0.0033
